Reference: publication PMC7862700, “An all-to-all approach to the identification of sequence-specific readers for epigenetic DNA modifications on cytosine”

Assays:
Assay in all cases: DAPPL (digital affinity profiling via proximity ligation, sequencing); 10 mM Tris-HCl pH 7.5, 50 mM NaCl, 1 mM DTT, 4% glycerol, room temperature, 30 min; GST-TFs on glutathione beads, 16-mer random dsDNA library, 0.1% formaldehyde crosslink after washing; high values mean tight binding
FEV = biological target: T1, FEV (Homo sapiens, UniProt Q99581 1-238); conditions: protein: recombinant; tags: N-terminal GST; dsDNA, one strand shown
T1 sequence: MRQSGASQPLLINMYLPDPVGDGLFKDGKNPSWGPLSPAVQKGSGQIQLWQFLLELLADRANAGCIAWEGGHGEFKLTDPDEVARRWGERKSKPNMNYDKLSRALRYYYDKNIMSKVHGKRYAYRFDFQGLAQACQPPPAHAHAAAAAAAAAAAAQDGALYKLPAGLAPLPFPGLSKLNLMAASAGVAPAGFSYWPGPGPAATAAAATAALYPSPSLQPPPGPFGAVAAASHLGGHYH
Summary of the method: (§1)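 GST fusions of human transcription factors were expressed in yeast and captured with glutathione beads. Once given DNA barcodes and pooled alongside a tag-only sample, they were incubated for 30 min at room temperature with 200 nmole of a random double-stranded 16-mer DNA library in Tris/NaCl/DTT/glycerol buffer, then washed, crosslinked (0.1% formaldehyde), proximity-ligated, PCR-amplified and sequenced on an Illumina NextSeq500. The binding signal of each hexamer is its read frequency for a factor divided by its frequency for the tag-only sample.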

ETV5 = ETV5 (Homo sapiens, UniProt P41161 1-510); conditions: protein: recombinant; tags: N-terminal GST; dsDNA, one strand shown
Summary of the method: as §1

HSF1 = HSF1 (Homo sapiens, UniProt Q00613 1-529); conditions: protein: recombinant; tags: N-terminal GST; chain copies: 3; dsDNA, one strand shown
Summary of the method: as §1

SPIC = biological target: T2, SPIC (Homo sapiens, UniProt Q8N5J4 1-248); conditions: protein: recombinant; tags: N-terminal GST; dsDNA, one strand shown
T2 sequence: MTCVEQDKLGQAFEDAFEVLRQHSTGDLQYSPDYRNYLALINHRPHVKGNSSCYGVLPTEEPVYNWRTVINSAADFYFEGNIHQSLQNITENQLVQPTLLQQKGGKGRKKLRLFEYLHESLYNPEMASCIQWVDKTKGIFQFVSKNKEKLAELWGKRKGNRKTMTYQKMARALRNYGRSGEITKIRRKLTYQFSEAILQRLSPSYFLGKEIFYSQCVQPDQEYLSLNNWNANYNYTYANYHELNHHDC
Summary of the method: as §1

ELF4 = ELF4 (Homo sapiens, UniProt Q99607 1-663); conditions: protein: recombinant; tags: N-terminal GST; dsDNA, one strand shown
Summary of the method: as §1

ELK4 = biological target: T3, ELK4 (Homo sapiens, UniProt P28324-2 1-405); conditions: protein: recombinant; tags: N-terminal GST; dsDNA, one strand shown
T3 sequence: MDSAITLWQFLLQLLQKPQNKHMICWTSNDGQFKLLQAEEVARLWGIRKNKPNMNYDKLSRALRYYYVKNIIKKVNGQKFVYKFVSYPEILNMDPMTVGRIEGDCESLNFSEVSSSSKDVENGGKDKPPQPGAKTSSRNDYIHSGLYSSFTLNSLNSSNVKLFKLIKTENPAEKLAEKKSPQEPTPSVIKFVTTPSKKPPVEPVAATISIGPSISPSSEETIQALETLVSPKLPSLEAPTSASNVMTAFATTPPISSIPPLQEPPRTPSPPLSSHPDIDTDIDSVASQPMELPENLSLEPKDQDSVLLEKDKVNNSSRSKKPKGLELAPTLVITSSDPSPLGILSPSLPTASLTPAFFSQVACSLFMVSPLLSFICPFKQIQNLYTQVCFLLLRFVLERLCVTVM
Summary of the method: as §1

ELF3 = biological target: T4, ELF3 (Homo sapiens, UniProt P78545 1-371); conditions: protein: recombinant; tags: N-terminal GST; dsDNA, one strand shown
T4 sequence: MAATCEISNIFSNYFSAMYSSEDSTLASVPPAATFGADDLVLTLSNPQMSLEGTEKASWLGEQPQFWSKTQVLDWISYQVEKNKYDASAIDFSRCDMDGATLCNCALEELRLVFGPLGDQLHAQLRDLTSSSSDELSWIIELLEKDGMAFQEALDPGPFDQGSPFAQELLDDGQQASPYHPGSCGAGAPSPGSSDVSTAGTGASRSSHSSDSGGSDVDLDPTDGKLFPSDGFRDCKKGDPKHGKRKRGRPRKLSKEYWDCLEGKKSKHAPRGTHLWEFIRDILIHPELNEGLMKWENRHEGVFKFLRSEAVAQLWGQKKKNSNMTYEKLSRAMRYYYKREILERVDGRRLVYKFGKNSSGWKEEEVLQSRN
Summary of the method: as §1

CRX = CRX (Homo sapiens, UniProt O43186 1-299); conditions: protein: recombinant; tags: N-terminal GST; dsDNA, one strand shown
Summary of the method: as §1

ETV1 = ETV1 (Homo sapiens, UniProt P50549 1-477); conditions: protein: recombinant; tags: N-terminal GST; dsDNA, one strand shown
Summary of the method: as §1

ERF = biological target: T5, ERF (Homo sapiens, UniProt P50548 1-548); conditions: protein: recombinant; tags: N-terminal GST; dsDNA, one strand shown
T5 sequence: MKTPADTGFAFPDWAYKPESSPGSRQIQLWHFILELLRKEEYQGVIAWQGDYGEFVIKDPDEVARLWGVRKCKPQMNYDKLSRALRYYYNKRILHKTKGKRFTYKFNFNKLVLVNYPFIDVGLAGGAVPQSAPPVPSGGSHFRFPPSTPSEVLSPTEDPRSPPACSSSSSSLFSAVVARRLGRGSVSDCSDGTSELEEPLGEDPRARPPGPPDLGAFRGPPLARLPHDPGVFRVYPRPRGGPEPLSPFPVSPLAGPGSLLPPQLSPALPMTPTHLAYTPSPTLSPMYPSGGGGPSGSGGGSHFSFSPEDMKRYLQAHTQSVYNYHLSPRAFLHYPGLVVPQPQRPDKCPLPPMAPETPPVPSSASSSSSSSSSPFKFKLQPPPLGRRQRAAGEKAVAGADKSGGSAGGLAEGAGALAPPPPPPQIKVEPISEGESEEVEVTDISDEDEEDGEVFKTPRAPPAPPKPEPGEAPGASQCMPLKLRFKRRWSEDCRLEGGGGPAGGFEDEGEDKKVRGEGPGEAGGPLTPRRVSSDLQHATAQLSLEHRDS
Summary of the method: as §1

ETS2 = biological target: T6, ETS2 (Homo sapiens, UniProt P15036 1-469); conditions: protein: recombinant; tags: N-terminal GST; dsDNA, one strand shown
T6 sequence: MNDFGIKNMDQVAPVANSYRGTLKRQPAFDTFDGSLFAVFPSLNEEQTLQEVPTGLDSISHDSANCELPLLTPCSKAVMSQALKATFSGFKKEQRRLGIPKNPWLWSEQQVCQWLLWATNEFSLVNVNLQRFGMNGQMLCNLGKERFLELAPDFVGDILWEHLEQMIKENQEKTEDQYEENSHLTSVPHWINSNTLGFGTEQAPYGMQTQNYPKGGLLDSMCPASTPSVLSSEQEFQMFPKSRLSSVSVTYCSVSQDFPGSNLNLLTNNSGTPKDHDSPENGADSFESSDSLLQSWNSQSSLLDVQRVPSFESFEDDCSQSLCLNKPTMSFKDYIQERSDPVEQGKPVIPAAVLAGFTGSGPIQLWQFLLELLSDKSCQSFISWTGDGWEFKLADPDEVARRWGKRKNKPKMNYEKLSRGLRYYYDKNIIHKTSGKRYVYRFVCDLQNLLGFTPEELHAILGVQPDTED
Summary of the method: as §1

ETV7 = biological target: T7, ETV7 (Homo sapiens, UniProt Q9Y603 1-341); conditions: protein: recombinant; tags: N-terminal GST; dsDNA, one strand shown
T7 sequence: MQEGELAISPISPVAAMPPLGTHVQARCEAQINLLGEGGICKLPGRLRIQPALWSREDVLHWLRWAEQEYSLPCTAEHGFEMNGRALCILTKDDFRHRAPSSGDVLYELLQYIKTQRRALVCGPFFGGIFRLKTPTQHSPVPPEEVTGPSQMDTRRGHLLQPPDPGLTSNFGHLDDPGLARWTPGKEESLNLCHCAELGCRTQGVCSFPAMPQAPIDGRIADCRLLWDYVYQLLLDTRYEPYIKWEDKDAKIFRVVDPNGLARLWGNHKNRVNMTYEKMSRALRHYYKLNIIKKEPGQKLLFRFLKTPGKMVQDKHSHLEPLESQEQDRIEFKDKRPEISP
Summary of the method: as §1

ELF5 = biological target: T8, ELF5 (Homo sapiens, UniProt Q9UKW6-2 1-255); conditions: protein: recombinant; tags: N-terminal GST; dsDNA, one strand shown
T8 sequence: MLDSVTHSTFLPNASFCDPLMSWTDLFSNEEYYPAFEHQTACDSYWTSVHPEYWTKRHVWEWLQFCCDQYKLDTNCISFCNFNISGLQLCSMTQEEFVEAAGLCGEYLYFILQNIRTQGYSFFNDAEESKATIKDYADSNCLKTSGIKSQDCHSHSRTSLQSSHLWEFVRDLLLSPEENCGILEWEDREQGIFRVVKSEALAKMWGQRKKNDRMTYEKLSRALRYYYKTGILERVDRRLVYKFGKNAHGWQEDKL
Summary of the method: as §1

ETV3 = biological target: T9, ETV3 (Homo sapiens, UniProt P41162-2 1-143); conditions: protein: recombinant; tags: N-terminal GST; dsDNA, one strand shown
T9 sequence: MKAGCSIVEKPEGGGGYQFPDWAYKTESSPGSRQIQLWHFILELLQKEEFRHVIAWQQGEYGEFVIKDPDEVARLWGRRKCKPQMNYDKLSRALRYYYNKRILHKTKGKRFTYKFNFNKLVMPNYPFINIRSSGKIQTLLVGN
Summary of the method: as §1

ETV6 = ETV6 (Homo sapiens, UniProt P41212 1-452); conditions: protein: recombinant; tags: N-terminal GST; dsDNA, one strand shown
Summary of the method: as §1

ETV3L = biological target: T10, ETV3L (Homo sapiens, UniProt Q6ZN32 1-361); conditions: protein: recombinant; tags: N-terminal GST; dsDNA, one strand shown
T10 sequence: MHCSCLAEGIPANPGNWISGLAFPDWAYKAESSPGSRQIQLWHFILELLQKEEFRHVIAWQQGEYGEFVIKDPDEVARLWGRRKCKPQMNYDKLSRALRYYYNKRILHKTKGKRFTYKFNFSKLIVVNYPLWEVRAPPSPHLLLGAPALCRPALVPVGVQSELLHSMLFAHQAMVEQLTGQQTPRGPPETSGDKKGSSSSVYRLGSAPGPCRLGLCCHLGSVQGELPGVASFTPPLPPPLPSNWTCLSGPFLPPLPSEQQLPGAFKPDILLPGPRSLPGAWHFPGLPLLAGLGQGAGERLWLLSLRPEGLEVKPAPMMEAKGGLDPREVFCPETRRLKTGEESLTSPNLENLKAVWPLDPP
Summary of the method: as §1

SPDEF = biological target: T11, SPDEF (Homo sapiens, UniProt O95238 1-335); conditions: protein: recombinant; tags: N-terminal GST; dsDNA, one strand shown
T11 sequence: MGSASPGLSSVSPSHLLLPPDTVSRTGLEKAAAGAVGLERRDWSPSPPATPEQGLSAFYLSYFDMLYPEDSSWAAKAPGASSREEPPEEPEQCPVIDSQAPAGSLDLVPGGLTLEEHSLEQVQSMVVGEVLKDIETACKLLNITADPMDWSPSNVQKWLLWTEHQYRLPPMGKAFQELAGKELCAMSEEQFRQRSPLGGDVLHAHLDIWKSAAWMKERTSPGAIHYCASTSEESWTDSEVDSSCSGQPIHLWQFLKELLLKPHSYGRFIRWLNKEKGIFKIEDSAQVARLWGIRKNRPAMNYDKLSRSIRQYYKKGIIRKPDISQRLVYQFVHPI
Summary of the method: as §1

Chain of ETV6 (P41212 whole entry): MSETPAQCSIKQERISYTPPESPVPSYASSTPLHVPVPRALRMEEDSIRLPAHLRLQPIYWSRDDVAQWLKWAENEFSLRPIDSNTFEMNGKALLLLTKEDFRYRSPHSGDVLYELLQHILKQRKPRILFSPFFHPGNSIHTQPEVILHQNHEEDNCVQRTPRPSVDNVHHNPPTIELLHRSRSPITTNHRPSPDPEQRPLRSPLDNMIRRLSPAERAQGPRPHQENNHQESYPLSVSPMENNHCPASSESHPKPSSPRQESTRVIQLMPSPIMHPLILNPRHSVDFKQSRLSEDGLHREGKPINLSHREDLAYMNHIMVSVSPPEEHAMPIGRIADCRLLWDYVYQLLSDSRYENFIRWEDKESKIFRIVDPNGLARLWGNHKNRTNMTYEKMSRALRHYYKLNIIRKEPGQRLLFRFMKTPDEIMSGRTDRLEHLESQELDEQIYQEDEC
Chain of HSF1 (Q00613 whole entry): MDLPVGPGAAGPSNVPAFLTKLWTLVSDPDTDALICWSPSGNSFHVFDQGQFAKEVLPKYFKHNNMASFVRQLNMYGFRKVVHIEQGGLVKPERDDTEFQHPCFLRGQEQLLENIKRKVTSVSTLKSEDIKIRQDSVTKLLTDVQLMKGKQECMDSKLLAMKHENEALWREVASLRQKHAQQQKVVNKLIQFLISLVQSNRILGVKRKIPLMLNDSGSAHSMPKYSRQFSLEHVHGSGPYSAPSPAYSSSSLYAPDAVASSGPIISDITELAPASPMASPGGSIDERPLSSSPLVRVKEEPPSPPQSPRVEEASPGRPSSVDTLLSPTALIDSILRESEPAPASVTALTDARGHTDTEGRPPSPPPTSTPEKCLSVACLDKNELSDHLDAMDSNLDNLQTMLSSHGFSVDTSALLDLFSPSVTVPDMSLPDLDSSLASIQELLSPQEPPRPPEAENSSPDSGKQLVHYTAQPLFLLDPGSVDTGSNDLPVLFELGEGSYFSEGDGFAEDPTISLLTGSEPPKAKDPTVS
Chain of CRX (O43186 whole entry): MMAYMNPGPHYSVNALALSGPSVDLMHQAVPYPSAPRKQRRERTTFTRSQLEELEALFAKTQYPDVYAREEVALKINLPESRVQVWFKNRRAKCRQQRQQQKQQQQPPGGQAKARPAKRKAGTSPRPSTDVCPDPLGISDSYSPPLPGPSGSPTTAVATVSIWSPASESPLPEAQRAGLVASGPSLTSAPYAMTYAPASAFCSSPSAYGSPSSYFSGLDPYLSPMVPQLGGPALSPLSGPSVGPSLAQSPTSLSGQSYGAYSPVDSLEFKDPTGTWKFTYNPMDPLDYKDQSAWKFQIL
Chain of ELF4 (Q99607 whole entry): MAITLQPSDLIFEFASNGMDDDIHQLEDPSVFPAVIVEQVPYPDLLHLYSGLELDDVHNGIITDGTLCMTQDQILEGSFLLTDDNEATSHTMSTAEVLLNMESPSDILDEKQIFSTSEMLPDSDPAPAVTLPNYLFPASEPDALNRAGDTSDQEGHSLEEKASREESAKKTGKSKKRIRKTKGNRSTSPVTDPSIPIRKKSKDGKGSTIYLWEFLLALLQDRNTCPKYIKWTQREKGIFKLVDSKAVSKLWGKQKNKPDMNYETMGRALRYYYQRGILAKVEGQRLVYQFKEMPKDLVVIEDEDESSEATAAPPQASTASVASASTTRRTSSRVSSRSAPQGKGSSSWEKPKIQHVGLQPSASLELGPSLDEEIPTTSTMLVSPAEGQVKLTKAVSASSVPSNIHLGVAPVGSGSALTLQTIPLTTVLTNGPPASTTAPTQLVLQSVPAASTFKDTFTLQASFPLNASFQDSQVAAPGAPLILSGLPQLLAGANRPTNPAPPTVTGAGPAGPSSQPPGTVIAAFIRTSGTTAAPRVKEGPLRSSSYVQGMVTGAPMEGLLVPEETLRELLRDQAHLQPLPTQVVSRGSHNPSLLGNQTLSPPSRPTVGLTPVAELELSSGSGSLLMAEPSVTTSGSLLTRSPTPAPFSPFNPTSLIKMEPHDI
Chain of ETV5 (P41161 whole entry): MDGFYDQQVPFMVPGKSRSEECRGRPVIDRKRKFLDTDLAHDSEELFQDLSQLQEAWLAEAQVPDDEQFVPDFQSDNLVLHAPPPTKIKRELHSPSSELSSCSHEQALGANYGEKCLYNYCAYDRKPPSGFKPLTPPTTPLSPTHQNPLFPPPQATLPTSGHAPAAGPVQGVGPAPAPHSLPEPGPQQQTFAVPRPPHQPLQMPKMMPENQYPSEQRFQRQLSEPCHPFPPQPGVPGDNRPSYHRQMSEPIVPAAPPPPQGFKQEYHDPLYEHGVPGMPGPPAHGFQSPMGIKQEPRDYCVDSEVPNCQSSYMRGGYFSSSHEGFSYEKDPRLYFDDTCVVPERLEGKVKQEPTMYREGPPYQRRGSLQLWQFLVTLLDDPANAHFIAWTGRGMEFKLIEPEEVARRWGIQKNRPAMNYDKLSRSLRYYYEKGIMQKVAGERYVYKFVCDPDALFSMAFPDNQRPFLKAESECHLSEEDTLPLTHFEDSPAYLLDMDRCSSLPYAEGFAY
Chain of ETV1 (P50549 whole entry): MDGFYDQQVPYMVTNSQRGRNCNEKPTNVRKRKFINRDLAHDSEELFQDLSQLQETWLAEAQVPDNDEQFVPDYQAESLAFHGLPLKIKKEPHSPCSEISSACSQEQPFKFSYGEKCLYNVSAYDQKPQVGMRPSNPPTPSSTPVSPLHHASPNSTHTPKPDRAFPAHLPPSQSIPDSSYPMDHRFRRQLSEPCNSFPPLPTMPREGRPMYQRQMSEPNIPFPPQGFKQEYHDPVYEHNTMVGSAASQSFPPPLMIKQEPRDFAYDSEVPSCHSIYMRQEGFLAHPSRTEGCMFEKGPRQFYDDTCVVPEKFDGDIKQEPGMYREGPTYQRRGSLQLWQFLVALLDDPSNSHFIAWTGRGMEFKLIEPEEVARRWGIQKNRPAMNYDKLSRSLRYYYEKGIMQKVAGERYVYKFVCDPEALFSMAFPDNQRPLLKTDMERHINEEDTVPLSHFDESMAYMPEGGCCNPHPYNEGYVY

Sequence | binding signal (FEV) | binding signal (ETV5) | binding signal (HSF1) | binding signal (SPIC) | binding signal (ELF4) | binding signal (ELK4) | binding signal (ELF3) | binding signal (CRX) | binding signal (ETV1) | binding signal (ERF) | binding signal (ETS2) | binding signal (ETV7) | binding signal (ELF5) | binding signal (ETV3) | binding signal (ETV6) | binding signal (ETV3L) | binding signal (SPDEF)
TAAAGC | 1.04 fold enrichment (6-mer frequency, TF over GST control) | 1.09 fold enrichment (6-mer frequency, TF over GST control) | 1.33 fold enrichment (6-mer frequency, TF over GST control) | 1.1 fold enrichment (6-mer frequency, TF over GST control) | 1.05 fold enrichment (6-mer frequency, TF over GST control) | 1.1 fold enrichment (6-mer frequency, TF over GST control) | 1.06 fold enrichment (6-mer frequency, TF over GST control) | 1.87 fold enrichment (6-mer frequency, TF over GST control) | 1.08 fold enrichment (6-mer frequency, TF over GST control) | 1.13 fold enrichment (6-mer frequency, TF over GST control) | 1.05 fold enrichment (6-mer frequency, TF over GST control) | 1.04 fold enrichment (6-mer frequency, TF over GST control) | 1.01 fold enrichment (6-mer frequency, TF over GST control) | 1.1 fold enrichment (6-mer frequency, TF over GST control) | 1.02 fold enrichment (6-mer frequency, TF over GST control) |  | 
AAGCGC | 1.14 fold enrichment (6-mer frequency, TF over GST control) | 1.09 fold enrichment (6-mer frequency, TF over GST control) | 1.08 fold enrichment (6-mer frequency, TF over GST control) | 1.14 fold enrichment (6-mer frequency, TF over GST control) | 1.12 fold enrichment (6-mer frequency, TF over GST control) | 1.2 fold enrichment (6-mer frequency, TF over GST control) | 1.16 fold enrichment (6-mer frequency, TF over GST control) | 1.27 fold enrichment (6-mer frequency, TF over GST control) | 1.09 fold enrichment (6-mer frequency, TF over GST control) | 1.1 fold enrichment (6-mer frequency, TF over GST control) | 1.22 fold enrichment (6-mer frequency, TF over GST control) | 1.11 fold enrichment (6-mer frequency, TF over GST control) | 1.13 fold enrichment (6-mer frequency, TF over GST control) | 1.29 fold enrichment (6-mer frequency, TF over GST control) | 1.15 fold enrichment (6-mer frequency, TF over GST control) | 1.13 fold enrichment (6-mer frequency, TF over GST control) | 1.03 fold enrichment (6-mer frequency, TF over GST control)
